# Laboratory results reported in PMC7862700, “An all-to-all approach to the identification of sequence-specific readers for epigenetic DNA modifications on cytosine”.
# Assays:
# Assay in all cases: DAPPL (digital affinity profiling via proximity ligation, sequencing); 10 mM Tris-HCl pH 7.5, 50 mM NaCl, 1 mM DTT, 4% glycerol, room temperature, 30 min; GST-TFs on glutathione beads, 16-mer random dsDNA library, 0.1% formaldehyde crosslink after washing; high values mean tight binding
# [1] = molecular target: T1, FLI1 (Homo sapiens, UniProt Q01543 1-452); settings: protein: recombinant; tags: N-terminal GST; dsDNA, one strand shown
# T1 sequence: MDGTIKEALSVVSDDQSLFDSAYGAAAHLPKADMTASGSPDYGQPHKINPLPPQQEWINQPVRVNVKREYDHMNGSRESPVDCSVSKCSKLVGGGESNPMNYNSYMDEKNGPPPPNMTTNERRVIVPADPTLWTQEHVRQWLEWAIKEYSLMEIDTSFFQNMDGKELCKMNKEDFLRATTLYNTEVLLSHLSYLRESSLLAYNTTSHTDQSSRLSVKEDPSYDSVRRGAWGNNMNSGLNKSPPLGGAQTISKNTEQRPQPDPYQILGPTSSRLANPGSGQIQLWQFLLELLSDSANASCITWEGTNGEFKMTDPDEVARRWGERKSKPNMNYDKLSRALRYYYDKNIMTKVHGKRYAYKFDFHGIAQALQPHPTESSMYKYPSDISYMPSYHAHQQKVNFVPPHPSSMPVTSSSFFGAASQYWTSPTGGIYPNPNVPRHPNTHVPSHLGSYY
# Procedure, shortened: (§1)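 GST fusions of human transcription factors were expressed in yeast and captured with glutathione beads. Once given DNA barcodes and pooled alongside a tag-only sample, they were incubated for 30 min at room temperature with 200 nmole of a random double-stranded 16-mer DNA library in Tris/NaCl/DTT/glycerol buffer, then washed, crosslinked (0.1% formaldehyde), proximity-ligated, PCR-amplified and sequenced on an Illumina NextSeq500. The binding signal of each hexamer is its read frequency for a factor divided by its frequency for the tag-only sample.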
# [2] = molecular target: T2, ELK1 (Homo sapiens, UniProt P19419 1-428); settings: protein: recombinant; tags: N-terminal GST; dsDNA, one strand shown
# T2 sequence: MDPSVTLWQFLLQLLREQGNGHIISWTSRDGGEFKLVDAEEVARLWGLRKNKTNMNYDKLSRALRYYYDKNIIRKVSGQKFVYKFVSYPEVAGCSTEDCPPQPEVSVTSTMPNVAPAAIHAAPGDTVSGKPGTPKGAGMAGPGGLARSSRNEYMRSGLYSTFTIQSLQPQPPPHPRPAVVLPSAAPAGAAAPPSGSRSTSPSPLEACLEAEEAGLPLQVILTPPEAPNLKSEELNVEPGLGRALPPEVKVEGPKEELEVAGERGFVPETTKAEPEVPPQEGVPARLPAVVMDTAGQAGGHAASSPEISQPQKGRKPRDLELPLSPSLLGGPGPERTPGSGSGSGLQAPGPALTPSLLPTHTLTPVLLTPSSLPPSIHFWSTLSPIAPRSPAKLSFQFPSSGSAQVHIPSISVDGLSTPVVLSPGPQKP
# Procedure, shortened: as §1
# [3] = molecular target: T3, GABPA (Homo sapiens, UniProt Q06546 1-454); settings: protein: recombinant; tags: N-terminal GST; dsDNA, one strand shown
# T3 sequence: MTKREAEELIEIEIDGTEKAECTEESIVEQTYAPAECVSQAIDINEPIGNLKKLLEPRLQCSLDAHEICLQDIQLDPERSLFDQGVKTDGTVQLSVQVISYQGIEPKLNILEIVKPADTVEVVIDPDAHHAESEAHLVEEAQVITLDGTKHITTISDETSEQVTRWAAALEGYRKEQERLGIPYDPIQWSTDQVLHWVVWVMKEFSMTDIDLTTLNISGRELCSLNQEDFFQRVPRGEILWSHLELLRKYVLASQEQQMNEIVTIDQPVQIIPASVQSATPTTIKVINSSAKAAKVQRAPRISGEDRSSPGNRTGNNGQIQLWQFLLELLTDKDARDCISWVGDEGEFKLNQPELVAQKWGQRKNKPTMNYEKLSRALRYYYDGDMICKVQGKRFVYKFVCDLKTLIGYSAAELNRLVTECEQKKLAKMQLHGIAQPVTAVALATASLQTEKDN
# Procedure, shortened: as §1
# [4] = molecular target: T4, ERG (Homo sapiens, UniProt P11308 1-479); settings: protein: recombinant; tags: N-terminal GST; dsDNA, one strand shown
# T4 sequence: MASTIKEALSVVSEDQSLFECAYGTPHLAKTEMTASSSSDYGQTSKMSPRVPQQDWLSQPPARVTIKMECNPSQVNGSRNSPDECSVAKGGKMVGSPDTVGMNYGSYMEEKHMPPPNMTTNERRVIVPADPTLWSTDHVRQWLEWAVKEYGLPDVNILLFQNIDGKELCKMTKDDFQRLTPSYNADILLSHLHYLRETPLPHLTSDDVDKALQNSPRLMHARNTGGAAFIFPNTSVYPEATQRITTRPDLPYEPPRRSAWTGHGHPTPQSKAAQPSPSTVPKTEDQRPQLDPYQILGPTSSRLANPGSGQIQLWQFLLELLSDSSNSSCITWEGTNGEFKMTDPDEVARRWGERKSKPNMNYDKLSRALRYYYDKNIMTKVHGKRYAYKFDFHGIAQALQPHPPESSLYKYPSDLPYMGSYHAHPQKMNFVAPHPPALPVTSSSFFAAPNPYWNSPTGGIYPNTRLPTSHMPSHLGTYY
# Procedure, shortened: as §1
# [5] = molecular target: ELF1 (Homo sapiens, UniProt P32519 1-619); settings: protein: recombinant; tags: N-terminal GST; dsDNA, one strand shown
# ELF1, sequence (P32519 whole entry): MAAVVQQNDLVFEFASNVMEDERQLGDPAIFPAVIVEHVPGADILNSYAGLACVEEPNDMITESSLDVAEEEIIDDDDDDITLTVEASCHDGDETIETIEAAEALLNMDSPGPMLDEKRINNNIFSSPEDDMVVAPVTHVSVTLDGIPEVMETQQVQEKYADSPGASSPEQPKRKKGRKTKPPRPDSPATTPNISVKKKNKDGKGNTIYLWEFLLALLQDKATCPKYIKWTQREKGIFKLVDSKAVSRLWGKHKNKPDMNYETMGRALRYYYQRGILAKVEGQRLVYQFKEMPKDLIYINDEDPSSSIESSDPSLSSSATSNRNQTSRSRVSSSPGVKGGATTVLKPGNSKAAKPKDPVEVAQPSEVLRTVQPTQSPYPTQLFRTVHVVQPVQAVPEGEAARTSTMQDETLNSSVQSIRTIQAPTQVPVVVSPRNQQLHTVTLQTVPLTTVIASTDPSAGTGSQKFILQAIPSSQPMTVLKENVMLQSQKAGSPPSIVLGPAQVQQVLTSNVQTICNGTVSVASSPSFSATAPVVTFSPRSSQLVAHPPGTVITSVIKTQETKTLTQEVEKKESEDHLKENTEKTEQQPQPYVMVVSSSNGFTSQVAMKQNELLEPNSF
# Procedure, shortened: as §1
# [6] = molecular target: T5, EHF (Homo sapiens, UniProt Q9NZC4 1-300); settings: protein: recombinant; tags: N-terminal GST; dsDNA, one strand shown
# T5 sequence: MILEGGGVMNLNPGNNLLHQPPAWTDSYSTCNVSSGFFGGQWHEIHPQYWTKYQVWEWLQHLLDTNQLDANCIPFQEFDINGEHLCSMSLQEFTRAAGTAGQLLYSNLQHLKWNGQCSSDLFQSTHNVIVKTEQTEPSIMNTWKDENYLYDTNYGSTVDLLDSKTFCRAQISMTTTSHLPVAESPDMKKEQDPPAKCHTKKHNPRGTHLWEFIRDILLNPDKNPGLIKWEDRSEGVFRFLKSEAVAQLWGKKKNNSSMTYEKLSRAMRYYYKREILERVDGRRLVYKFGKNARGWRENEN
# Procedure, shortened: as §1
# [7] = molecular target: SPI1 (Homo sapiens, UniProt P17947 1-270); settings: protein: recombinant; tags: N-terminal GST; dsDNA, one strand shown
# Procedure, shortened: as §1
# [8] = molecular target: SPIB (Homo sapiens, UniProt Q01892 1-262); settings: protein: recombinant; tags: N-terminal GST; dsDNA, one strand shown
# SPIB, sequence (Q01892 whole entry): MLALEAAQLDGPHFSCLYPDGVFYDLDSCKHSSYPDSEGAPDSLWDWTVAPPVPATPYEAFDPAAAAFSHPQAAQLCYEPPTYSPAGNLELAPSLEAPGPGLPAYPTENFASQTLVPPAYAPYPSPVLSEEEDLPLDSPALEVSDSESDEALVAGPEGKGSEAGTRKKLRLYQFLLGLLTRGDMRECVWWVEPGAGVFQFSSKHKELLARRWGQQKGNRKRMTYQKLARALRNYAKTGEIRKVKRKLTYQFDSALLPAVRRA
# Procedure, shortened: as §1
# [9] = molecular target: T6, ELK3 (Homo sapiens, UniProt P41970 1-407); settings: protein: recombinant; tags: N-terminal GST; dsDNA, one strand shown
# T6 sequence: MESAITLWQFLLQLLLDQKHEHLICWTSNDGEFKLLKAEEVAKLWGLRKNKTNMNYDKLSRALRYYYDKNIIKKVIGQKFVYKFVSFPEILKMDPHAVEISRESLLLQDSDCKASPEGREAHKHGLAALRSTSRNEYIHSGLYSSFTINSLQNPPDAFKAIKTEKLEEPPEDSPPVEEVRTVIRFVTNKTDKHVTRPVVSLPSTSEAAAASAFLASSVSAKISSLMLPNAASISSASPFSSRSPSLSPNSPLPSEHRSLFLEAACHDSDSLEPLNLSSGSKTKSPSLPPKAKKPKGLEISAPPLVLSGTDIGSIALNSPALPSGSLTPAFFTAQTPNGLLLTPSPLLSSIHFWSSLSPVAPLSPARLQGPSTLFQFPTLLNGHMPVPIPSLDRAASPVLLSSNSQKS
# Procedure, shortened: as §1
# [10] = molecular target: T7, FEV (Homo sapiens, UniProt Q99581 1-238); settings: protein: recombinant; tags: N-terminal GST; dsDNA, one strand shown
# T7 sequence: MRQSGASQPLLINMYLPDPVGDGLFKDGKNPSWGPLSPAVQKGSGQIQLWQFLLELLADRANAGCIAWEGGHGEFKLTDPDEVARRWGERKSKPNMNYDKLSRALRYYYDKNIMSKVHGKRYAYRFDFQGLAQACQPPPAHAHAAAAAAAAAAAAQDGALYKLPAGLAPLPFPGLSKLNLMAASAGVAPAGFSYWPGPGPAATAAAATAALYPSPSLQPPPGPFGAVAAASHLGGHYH
# Procedure, shortened: as §1
# [11] = molecular target: ETV5 (Homo sapiens, UniProt P41161 1-510); settings: protein: recombinant; tags: N-terminal GST; dsDNA, one strand shown
# ETV5, sequence (P41161 whole entry): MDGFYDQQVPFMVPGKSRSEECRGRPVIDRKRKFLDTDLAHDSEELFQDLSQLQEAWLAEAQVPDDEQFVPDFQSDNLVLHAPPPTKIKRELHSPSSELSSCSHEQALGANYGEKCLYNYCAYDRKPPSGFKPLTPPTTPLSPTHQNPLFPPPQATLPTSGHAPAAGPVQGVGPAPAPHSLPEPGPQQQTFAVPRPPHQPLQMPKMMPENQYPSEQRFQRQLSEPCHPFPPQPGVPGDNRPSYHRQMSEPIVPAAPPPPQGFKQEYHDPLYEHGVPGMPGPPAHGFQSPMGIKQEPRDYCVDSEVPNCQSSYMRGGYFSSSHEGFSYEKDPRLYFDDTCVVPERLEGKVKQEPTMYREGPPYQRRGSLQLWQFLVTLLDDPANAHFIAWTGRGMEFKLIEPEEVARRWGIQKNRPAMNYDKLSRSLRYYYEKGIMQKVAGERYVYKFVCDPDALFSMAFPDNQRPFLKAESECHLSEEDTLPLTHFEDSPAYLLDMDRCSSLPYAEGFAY
# Procedure, shortened: as §1
# [12] = molecular target: HSF1 (Homo sapiens, UniProt Q00613 1-529); settings: protein: recombinant; tags: N-terminal GST; chain copies: 3; dsDNA, one strand shown
# HSF1, sequence (Q00613 whole entry): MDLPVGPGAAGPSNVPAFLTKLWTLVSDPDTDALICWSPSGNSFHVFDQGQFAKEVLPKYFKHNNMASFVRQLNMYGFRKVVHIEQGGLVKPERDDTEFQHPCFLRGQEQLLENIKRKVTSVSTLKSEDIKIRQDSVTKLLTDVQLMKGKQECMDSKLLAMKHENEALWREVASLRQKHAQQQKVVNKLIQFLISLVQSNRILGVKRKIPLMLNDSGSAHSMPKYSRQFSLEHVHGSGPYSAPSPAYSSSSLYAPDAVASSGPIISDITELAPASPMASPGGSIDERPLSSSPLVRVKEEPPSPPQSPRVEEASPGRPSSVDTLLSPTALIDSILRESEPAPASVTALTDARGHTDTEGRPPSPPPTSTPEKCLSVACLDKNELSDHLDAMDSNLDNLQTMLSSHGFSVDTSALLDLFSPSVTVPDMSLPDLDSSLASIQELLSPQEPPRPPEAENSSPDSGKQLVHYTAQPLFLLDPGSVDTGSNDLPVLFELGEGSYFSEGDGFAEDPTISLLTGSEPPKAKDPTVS
# Procedure, shortened: as §1
# [13] = molecular target: T8, SPIC (Homo sapiens, UniProt Q8N5J4 1-248); settings: protein: recombinant; tags: N-terminal GST; dsDNA, one strand shown
# T8 sequence: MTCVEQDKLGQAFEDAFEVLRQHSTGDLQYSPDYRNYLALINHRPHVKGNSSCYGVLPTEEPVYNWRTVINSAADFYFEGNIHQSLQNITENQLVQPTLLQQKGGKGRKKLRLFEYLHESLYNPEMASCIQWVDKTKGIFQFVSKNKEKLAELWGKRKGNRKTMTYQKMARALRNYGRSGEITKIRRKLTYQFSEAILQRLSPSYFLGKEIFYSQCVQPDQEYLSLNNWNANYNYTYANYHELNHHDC
# Procedure, shortened: as §1
# [14] = molecular target: ELF4 (Homo sapiens, UniProt Q99607 1-663); settings: protein: recombinant; tags: N-terminal GST; dsDNA, one strand shown
# ELF4, sequence (Q99607 whole entry): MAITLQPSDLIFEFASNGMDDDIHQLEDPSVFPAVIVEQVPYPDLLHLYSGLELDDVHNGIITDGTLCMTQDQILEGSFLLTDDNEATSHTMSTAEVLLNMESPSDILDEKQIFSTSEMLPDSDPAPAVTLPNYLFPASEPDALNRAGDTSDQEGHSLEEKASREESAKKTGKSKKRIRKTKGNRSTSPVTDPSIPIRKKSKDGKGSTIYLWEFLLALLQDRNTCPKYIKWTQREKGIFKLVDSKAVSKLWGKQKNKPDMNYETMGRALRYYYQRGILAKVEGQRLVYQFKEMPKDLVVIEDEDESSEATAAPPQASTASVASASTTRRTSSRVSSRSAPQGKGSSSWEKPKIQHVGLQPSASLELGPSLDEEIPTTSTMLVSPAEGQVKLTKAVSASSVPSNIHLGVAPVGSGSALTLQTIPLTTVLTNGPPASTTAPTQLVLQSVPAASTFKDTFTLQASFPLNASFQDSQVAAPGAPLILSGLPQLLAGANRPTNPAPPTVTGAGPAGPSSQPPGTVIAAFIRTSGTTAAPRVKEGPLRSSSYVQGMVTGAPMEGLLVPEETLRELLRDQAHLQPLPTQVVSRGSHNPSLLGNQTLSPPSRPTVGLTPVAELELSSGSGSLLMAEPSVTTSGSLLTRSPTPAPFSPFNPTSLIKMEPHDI
# Procedure, shortened: as §1
# [15] = molecular target: T9, ELK4 (Homo sapiens, UniProt P28324-2 1-405); settings: protein: recombinant; tags: N-terminal GST; dsDNA, one strand shown
# T9 sequence: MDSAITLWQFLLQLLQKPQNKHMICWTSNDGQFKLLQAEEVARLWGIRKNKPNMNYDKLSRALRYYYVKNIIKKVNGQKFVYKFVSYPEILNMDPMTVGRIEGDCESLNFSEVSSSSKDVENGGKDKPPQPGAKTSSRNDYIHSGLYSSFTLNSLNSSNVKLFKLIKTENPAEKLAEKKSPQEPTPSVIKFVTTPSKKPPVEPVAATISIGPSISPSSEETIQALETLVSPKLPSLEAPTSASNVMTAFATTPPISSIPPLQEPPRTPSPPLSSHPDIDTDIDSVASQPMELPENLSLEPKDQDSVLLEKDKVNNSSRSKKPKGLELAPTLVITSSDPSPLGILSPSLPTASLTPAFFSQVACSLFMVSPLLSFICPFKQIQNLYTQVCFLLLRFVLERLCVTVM
# Procedure, shortened: as §1
# [16] = molecular target: T10, ETV2 (Homo sapiens, UniProt O00321 1-342); settings: protein: recombinant; tags: N-terminal GST; dsDNA, one strand shown
# T10 sequence: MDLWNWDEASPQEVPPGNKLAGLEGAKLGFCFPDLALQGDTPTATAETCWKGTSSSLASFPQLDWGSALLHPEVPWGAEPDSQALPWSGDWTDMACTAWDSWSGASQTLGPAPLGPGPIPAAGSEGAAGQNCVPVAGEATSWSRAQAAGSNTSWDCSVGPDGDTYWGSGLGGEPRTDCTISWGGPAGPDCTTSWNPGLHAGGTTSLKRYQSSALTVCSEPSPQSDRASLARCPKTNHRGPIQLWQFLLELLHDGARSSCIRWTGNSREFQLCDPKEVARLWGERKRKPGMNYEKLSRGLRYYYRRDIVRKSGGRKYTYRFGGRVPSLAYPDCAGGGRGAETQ
# Procedure, shortened: as §1
# [17] = molecular target: T11, ELF3 (Homo sapiens, UniProt P78545 1-371); settings: protein: recombinant; tags: N-terminal GST; dsDNA, one strand shown
# T11 sequence: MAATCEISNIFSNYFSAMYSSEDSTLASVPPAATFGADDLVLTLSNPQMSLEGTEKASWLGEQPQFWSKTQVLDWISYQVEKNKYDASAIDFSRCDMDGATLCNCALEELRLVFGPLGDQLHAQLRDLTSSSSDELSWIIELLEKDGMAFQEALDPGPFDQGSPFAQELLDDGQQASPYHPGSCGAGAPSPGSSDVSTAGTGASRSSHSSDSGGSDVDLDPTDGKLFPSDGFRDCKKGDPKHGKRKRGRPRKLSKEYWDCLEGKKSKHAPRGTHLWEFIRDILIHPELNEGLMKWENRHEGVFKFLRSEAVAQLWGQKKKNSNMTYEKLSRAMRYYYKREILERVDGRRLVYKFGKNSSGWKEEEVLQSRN
# Procedure, shortened: as §1
# [18] = molecular target: CRX (Homo sapiens, UniProt O43186 1-299); settings: protein: recombinant; tags: N-terminal GST; dsDNA, one strand shown
# CRX, sequence (O43186 whole entry): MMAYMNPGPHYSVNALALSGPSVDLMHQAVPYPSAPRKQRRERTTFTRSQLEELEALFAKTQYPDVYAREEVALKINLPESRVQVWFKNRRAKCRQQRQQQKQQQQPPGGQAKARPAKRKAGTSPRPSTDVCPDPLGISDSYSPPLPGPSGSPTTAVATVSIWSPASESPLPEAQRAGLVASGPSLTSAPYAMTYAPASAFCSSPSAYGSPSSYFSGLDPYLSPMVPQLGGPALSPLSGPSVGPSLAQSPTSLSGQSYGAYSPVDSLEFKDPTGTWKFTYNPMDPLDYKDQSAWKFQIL
# Procedure, shortened: as §1
# [19] = molecular target: ETV1 (Homo sapiens, UniProt P50549 1-477); settings: protein: recombinant; tags: N-terminal GST; dsDNA, one strand shown
# ETV1, sequence (P50549 whole entry): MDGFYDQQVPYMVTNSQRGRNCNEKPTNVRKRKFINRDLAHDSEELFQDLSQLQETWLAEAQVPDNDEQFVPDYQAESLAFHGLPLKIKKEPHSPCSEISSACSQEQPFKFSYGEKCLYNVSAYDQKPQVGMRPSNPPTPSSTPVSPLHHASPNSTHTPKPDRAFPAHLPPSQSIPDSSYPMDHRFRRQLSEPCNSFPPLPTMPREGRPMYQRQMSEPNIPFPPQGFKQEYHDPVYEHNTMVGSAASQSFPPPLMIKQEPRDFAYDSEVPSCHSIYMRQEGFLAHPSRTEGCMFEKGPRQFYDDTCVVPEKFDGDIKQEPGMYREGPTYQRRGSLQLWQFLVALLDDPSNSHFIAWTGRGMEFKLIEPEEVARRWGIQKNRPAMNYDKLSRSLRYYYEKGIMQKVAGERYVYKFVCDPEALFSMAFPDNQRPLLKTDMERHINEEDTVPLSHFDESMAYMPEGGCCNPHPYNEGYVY
# Procedure, shortened: as §1
sequence,measurement,setting,value
TCTCGG,binding signal,[1],"1.69 fold enrichment (6-mer frequency, TF over GST control)"
same,binding signal,[2],"1.41 fold enrichment (6-mer frequency, TF over GST control)"
same,binding signal,[3],"1.5 fold enrichment (6-mer frequency, TF over GST control)"
same,binding signal,[4],"1.38 fold enrichment (6-mer frequency, TF over GST control)"
same,binding signal,[5],"1.46 fold enrichment (6-mer frequency, TF over GST control)"
same,binding signal,[6],"1.29 fold enrichment (6-mer frequency, TF over GST control)"
same,binding signal,[7],"1.52 fold enrichment (6-mer frequency, TF over GST control)"
same,binding signal,[8],"1.44 fold enrichment (6-mer frequency, TF over GST control)"
same,binding signal,[9],"1.42 fold enrichment (6-mer frequency, TF over GST control)"
same,binding signal,[10],"1.31 fold enrichment (6-mer frequency, TF over GST control)"
same,binding signal,[11],"1.41 fold enrichment (6-mer frequency, TF over GST control)"
same,binding signal,[12],"1.89 fold enrichment (6-mer frequency, TF over GST control)"
same,binding signal,[13],"1.1 fold enrichment (6-mer frequency, TF over GST control)"
same,binding signal,[14],"1.4 fold enrichment (6-mer frequency, TF over GST control)"
same,binding signal,[15],"1.38 fold enrichment (6-mer frequency, TF over GST control)"
same,binding signal,[16],"1.48 fold enrichment (6-mer frequency, TF over GST control)"
same,binding signal,[17],"1.33 fold enrichment (6-mer frequency, TF over GST control)"
same,binding signal,[18],"1.44 fold enrichment (6-mer frequency, TF over GST control)"
same,binding signal,[19],"1.38 fold enrichment (6-mer frequency, TF over GST control)"
